Laboratory results published in PubChem BioAssay (Tox21).
Several values for one entry are separate records, joined by “and”; a condition that tells them apart may be missing. Equal values may be shown once. Records with an inconclusive call do not appear. Where a structure was tested more than once in an assay, its records may differ in their call. Activity calls are given as the source filed them. Calls come from the whole dose curve; as a rule, active = well fitted curve in the direction sought with a large enough effect in the repeat runs; inconclusive = weak or mixed curves; inactive = no such curve, though single readings can be large; an effect the other way counts as inactive or inconclusive.

What was measured:
[1] = qHTS assay to identify small molecule antagonists of the glucocorticoid receptor (GR) signaling pathway - cell viability counter screen (AID 720693); note: nearly all actives have a fitted effect of over 55% in size
[2] = qHTS assay for identifying genotoxic compounds that show differential cytotoxicity against isogenic chicken DT40 cell lines with known DNA damage response pathways - wild type cell line (AID 743012); note: nearly all actives have a fitted effect of over 60% in size
In short: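 Endpoint: CellTiter-Glo luminescence, 30 min RT. Cells: wild type DT40, 300/well. Exposure: compounds in DMSO, 40 h, 37 C/5% CO2, after ~0.5 h pre-incubation.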

[3] = qHTS assay for identifying genotoxic compounds that show differential cytotoxicity against isogenic chicken DT40 cell lines with known DNA damage response pathways - Rev3 mutant cell line (AID 743014); note: nearly all actives have a fitted effect of over 55% in size
[4] = qHTS assay for identifying genotoxic compounds that show differential cytotoxicity against isogenic chicken DT40 cell lines with known DNA damage response pathways - Rad54/Ku70 mutant cell line (AID 743015); note: nearly all actives have a fitted effect of over 60% in size
[5] = qHTS assay to identify small molecule antagonists of the androgen receptor (AR) signaling pathway - cell viability counter screen (AID 743033; note: nearly all actives have a fitted effect of over 45% in size)
[6] = qHTS assay to identify small molecule antagonists of the androgen receptor (AR) signaling pathway using the MDA cell line - cell viability counter screen (AID 743041; note: nearly all actives have a fitted effect of over 45% in size)
In short: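 Compound exposure lasted 16 h at 37C in MDA-kb2 AR-luc cells stimulated with R1881. Protease-based CellTiter-Fluor reagent was applied for the final 30 min and fluorescence measured.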
% is set by controls: 0 for no effect and ±100 for the full control effect; potency is the fitted concentration of half-maximal effect.

OCC(F)(F)F
inactive: Potency [1] | Potency [2] | Potency [3] | Potency [4] | Potency [5] | Potency [6]

COc1cc(C)ccc1O
inactive: Potency [1] | Potency [2] | Potency [3] | Potency [4] | Potency [5] | Potency [6]

CCCCCCCCCCCCCC[N+](C)(C)Cc1ccccc1
active: Potency [1] 21.3 µM and 24.9 µM | Potency [2] 473 nM and 621 nM | Potency [3] 750 nM and 493 nM | Potency [4] 750 nM and 493 nM | Potency [5] 23.9 µM and 7.03 µM | Potency [6] 49.3 µM

CCCCOC(=O)CC
inactive: Potency [1] | Potency [2] | Potency [3] | Potency [4] | Potency [5] | Potency [6]

O=C(O)CN(CCN(CC(=O)O)CC(=O)O)CC(=O)O
inactive: Potency [1] | Potency [2] | activity, negative = cytotoxicity [3] 5.28% [at 3.82 µM] | Potency [4] | Potency [5] | Potency [6]

Cc1ccc(O)c(O)c1
inactive: Potency [5] | Potency [6]
active: Potency [1] 53.4 µM | Potency [2] 16.7 µM | Potency [3] 13.3 µM | Potency [4] 21.1 µM

CCCCC(CC)COC(=O)CCCCC(=O)OCc1ccccc1 (configuration not stated)
inactive: Potency [1] | Potency [2] | Potency [3] | Potency [4] | Potency [5] | Potency [6]

[Cu+]
active: Potency [2] 54.5 µM | Potency [3] 54.5 µM | Potency [4] 30.6 µM
inactive: Potency [1] | Potency [5] | Potency [6]

Clc1ccnc(Cl)n1
inactive: Potency [1] | Potency [2] | Potency [3] | Potency [4] | Potency [5] | Potency [6]

CCCCCCCCCCCCCC[N+](C)(C)C
active: Potency [1] 13.4 µM and 29.9 µM and 13.8 µM | Potency [2] 237 nM and 527 nM and 217 nM | Potency [3] 298 nM and 469 nM and 193 nM | Potency [4] 376 nM and 469 nM and 217 nM | Potency [5] 15.1 µM and 21.8 µM | Potency [6] 18.8 µM and 41.8 µM

COc1cc(/C=C/c2ccccc2)oc(=O)c1
inactive: Potency [1] | Potency [2] | Potency [3] | Potency [4] | Potency [5] | Potency [6]

O=c1[nH]c(=O)n([C@H]2C[C@H](O)[C@@H](CO)O2)cc1F
inactive: Potency [1] | Potency [5] | Potency [6]
active: Potency [2] 0.0053 µM | Potency [3] 0.0038 µM | Potency [4] 0.0019 µM

C#C[C@]1(OC(C)=O)CC[C@H]2[C@@H]3CCC4=C/C(=N/O)CC[C@@H]4[C@H]3CC[C@@]21CC
active: Potency [1] 21.3 µM | Potency [2] 9.44 µM | Potency [3] 13.3 µM | Potency [4] 10.6 µM
inactive: Potency [5] | Potency [6]

CCOC(=O)c1ccc(C2CCC(NC[C@H](O)COc3ccc(O)c(NS(C)(=O)=O)c3)CC2)cc1 (some centres not stated)
active: Potency [2] 0.356 µM | Potency [3] 0.1 µM | Potency [4] 0.113 µM | Potency [5] 45.2 µM
inactive: Potency [1] | Potency [6]

C#CC1(O)CC[C@H]2[C@@H]3CCC4=CCCC[C@@H]4[C@H]3CC[C@@]21C (some centres not stated)
active: Potency [2] 11.4 µM and 13.7 µM | Potency [3] 11.4 µM and 7.7 µM | Potency [4] 11.4 µM and 15.4 µM
inactive: Potency [1] | Potency [5] | Potency [6]

CC[N+](CC)(CC)CCOC(=O)C(C1CCCC1)C1CCCC1
active: Potency [2] 5.31 µM | Potency [3] 11.9 µM | Potency [4] 8.41 µM
inactive: Potency [1] | Potency [5] | Potency [6]

NC[C@H]1O[C@H](O[C@H]2[C@H](O[C@@H]3O[C@H](CO)[C@@H](O)[C@H]3O)C(O)[C@H](N)C[C@@H]2N)[C@H](N)[C@@H](O)[C@@H]1O (some centres not stated)
inactive: Potency [1] | Potency [2] | Potency [3] | Potency [4] | Potency [5] | Potency [6]

O=c1[nH]c2ccccc2n1CCCN1CCN(C(c2ccccc2)c2ccccc2)CC1
inactive: Potency [1] | Potency [5] | Potency [6]
active: Potency [2] 5.96 µM | Potency [3] 6.68 µM | Potency [4] 8.41 µM

CC(C)(C)c1ccc(C(O)CCCN2CCC(C(O)(c3ccccc3)c3ccccc3)CC2)cc1 (configuration not stated)
active: Potency [2] 4.22 µM and 3.76 µM | Potency [4] 9.44 µM
inactive: Potency [1] | Potency [5] | Potency [6]
inactive and 9.44 µM (active): Potency [3]

CCc1cccc(CC)c1NC(=O)CN(CC(=O)O)CC(=O)O
inactive: Potency [1] | Potency [2] | Potency [3] | Potency [4] | Potency [5] | Potency [6]

OC/C=C/CO
inactive: Potency [1] | Potency [2] | Potency [3] | Potency [4] | Potency [5] | Potency [6]

CC1(C)CC(O)CC(C)(C)N1
inactive: Potency [1] | Potency [2] | Potency [3] | Potency [4] | Potency [5] | Potency [6]

CCC(CC)C(C)CCOC(C)=O (configuration not stated)
inactive: Potency [1] | Potency [2] | Potency [3] | Potency [4] | Potency [5] | Potency [6]

CCn1c2ccccc2c2cc([N+](=O)[O-])ccc21
inactive: Potency [1] | Potency [5] | Potency [6]
active: Potency [2] 48.6 µM | Potency [3] 27.3 µM | Potency [4] 54.5 µM

Cc1nc(-c2ccc(Cl)cc2)oc1COC(C)(C)C(=O)O
inactive: Potency [1] | Potency [2] | Potency [3] | Potency [4] | Potency [5] | Potency [6]

CN1CCC[C@@H]1CCO[C@](C)(c1ccccc1)c1ccc(Cl)cc1
active: Potency [2] 9.44 µM | Potency [3] 10.6 µM | Potency [4] 21.1 µM
inactive: Potency [1] | Potency [5] | Potency [6]

C/C=C/C=C/COC(=O)C(C)C
inactive: Potency [1] | Potency [5] | Potency [6]
active: Potency [2] 13.7 µM | Potency [3] 13.7 µM | Potency [4] 17.2 µM
